Screens deposited in PubChem by several laboratories.
TIM10 inh: TIM10 yeast growth inhibition; S. cerevisiae TIM10 strain growth, BacTiter-Glo luminescence, 24 h; inhibition, % at 10 µM; actives 1.4% (n = 330,000); AID 463195;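 active = inhibition of 40% or more at the single tested concentration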;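 also: wild-type TIM10 isogenic control strain grown at permissive 25 °C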
NALP1 yeast inh: NALP1 inhibition | S. cerevisiae NALP1/ASC/caspase-1 growth, X-gal OD620, 72 h | inhibition, % at 10 µM | actives 0.61% (n = 280,000) | AID 2071; in the data active = inhibition mostly above about 24%, no sharp cut-off; inactive = mostly below about 32%
PfHsp90 set2: reduces growth (ATP signal) of yeast expressing P. falciparum Hsp90 | inhibition, % at 9.4 µM | S. cerevisiae expressing PfHsp90, BacTiter-Glo ATP, 48 h; yeast lacking PDR1 and PDR3 efflux regulators | actives 0.32% (n = 310,000);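 active = every replicate shows inhibition above about 80%, whatever the replicate mean, limit read from the data; inconclusive = mean inhibition reaches the set limit but some replicate falls short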
SKKanGAS inh: SKKanGAS growth inhibition | S. pyogenes SKKanGAS, kanamycin growth, BacTiter-Glo, 6 h | inhibition, % at 7.5 µM | actives 1.3% (n = 300,000);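 active = mean replicate score, as percent of positive control median, at least 50; inconclusive = mean below 50 but one replicate at or above 50; inactive = mean and every replicate below 50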;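 also: strain carries kanamycin resistance gene driven by streptokinase promoter and grows in 40 µg/ml kanamycin; loss of luminescence reflects streptokinase promoter inhibition or plain growth inhibition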
tim10-1 inh: tim10-1 yeast growth inhibition. inhibition, % at 20 µM. AID 463190. S. cerevisiae tim10-1 ts strain growth, BacTiter-Glo, 24 h. actives 2.2% (n = 330,000);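 active = inhibition of at least 40%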;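 also: mutant grown at 25 °C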
tim23-1 inh: tim23-1 yeast growth inhibition; S. cerevisiae tim23-1 growth, BacTiter-Glo luminescence, 24 h; inhibition, % at 20 µM; actives 1.3% (n = 330,000); AID 463212;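 active = growth inhibition of the mutant yeast at or above 50%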;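 also: temperature-sensitive mutant grown at 25 °C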
tim10-1 conf: tim10-1 yeast growth inhibition, confirmed; shares compounds with tim10-1 inh; S. cerevisiae tim10-1 ts strain growth, BacTiter-Glo, 24 h; inhibition, % at 20 µM; actives 56% (n = 7,400); AID 463213;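 active = inhibition of yeast growth at or above a set limit in either of two repeat tests at 20 µM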;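 also: tim10-1 mutant grown at permissive 25 °C to find synthetic lethal compounds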
TIM10 conf: confirmation of TIM10 yeast growth inhibitors; shares compounds with TIM10 inh; S. cerevisiae tim10 strain growth, BacTiter-Glo luminescence, 24 h; inhibition, % at 10 µM; actives 63% (n = 4,600); AID 463215;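 active = inhibition of yeast growth at or above a set limit in either of two replicates at 10 µM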; also: this counterscreen used the strain with wild-type TIM10
tim23-1 conf: tim23-1 yeast growth inhibition, confirmed; inhibition, % at 20 µM; shares compounds with tim23-1 inh; actives 83% (n = 4,400); S. cerevisiae tim23-1 growth, BacTiter-Glo luminescence, 24 h;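 active = inhibition above about 39% in either of two replicate wells at 20 µM, limit read from the data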;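 also: temperature-sensitive tim23-1 mutant grown at 25 °C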
Of the large screens only hits and unclear results are named; the others gave an inactive call (follow-up assays come after a bar, where shown). This is a sample that favours compounds with a hit; in the whole collection about 4.8% have one here.

COc1cc(C(=O)NC(=S)NNC(=O)c2cnccn2)cc(OC)c1OC	none
CC(C)CCNC(=S)Nc1ccc([N+](=O)[O-])cc1	TIM10 inh 52, NALP1 yeast inh 92, tim10-1 inh 74, tim23-1 inh 60 | tim10-1 conf 67 | TIM10 conf inactive | tim23-1 conf 56
Cc1ccc(C)c(OCCC(=O)OCC(=O)NCc2ccc(F)cc2)c1	none
CCOc1ccccc1N1CCN(C(=O)Nc2ccc(Cl)c(Cl)c2)CC1	tim10-1 inh 48.4, tim23-1 inh 58.1 (no result: PfHsp90 set2) | tim10-1 conf 37.2 | tim23-1 conf 50.5
CCOC(=O)c1c(NC(=O)CN2C(=O)NC3(CCCC3)C2=O)sc(C)c1CC	none (no result: NALP1 yeast inh)
Cc1ccc(C2CC(c3cccs3)=NN2C(=O)c2ccco2)o1 (stereo unspecified)	none
CCSc1n[nH]c2nc3c(c(=O)n12)C1(CCCCC1)Cc1ccccc1-3	none
O=C(c1cc(-c2ccncc2)nc2ccc(Cl)cc12)N1CCN(Cc2ccc3c(c2)OCO3)CC1	none
CC12CCC(C/C1=N\OC(=O)c1ccc(F)cc1)C2(C)C (stereo unspecified)	TIM10 inh 70.6, tim10-1 inh 65.7, tim23-1 inh 71.1 | tim10-1 conf 64.2 | TIM10 conf 67.5 | tim23-1 conf 78.2
O=C(Nc1ccccc1C(=O)NC1CC1)c1ccc([N+](=O)[O-])o1	tim10-1 inh 48.0, tim23-1 inh 63.6 (no result: NALP1 yeast inh, SKKanGAS inh) | tim10-1 conf 33.8 | tim23-1 conf 65.7
Cc1nc2ccccc2n1C(=O)c1ccc(Cl)cc1[N+](=O)[O-]	tim10-1 inh 48, tim23-1 inh 50 | tim10-1 conf 33 | tim23-1 conf 39
CC(C)CNC(=S)NC(=O)c1csc([N+](=O)[O-])c1	tim10-1 inh 42, tim23-1 inh 63 | tim10-1 conf 32 | tim23-1 conf 64
O=C(NC(=S)NC1C2CC3CC(C2)CC1C3)c1ccccc1 (stereo unspecified)	TIM10 inh 41, SKKanGAS inh inconclusive, tim10-1 inh 48, tim23-1 inh 54 | tim10-1 conf 39 | TIM10 conf inactive | tim23-1 conf 67
CCCCN(CC)C(=O)c1ccc(-c2ccccc2)cc1	none
Cc1ccc(Nc2nc(N/N=C/c3c[nH]c4ccccc34)nc(N3CCOCC3)n2)cc1	none
CC(=O)/C=C1/C(=O)Nc2ccccc21	none
CCCCCC/C(=N/O)c1ccccn1	TIM10 inh 57.3, SKKanGAS inh 94.1, tim10-1 inh 41.5, tim23-1 inh 60.5 | tim10-1 conf inactive | TIM10 conf inactive | tim23-1 conf 51.5
CC(C)(C)c1ccc(/C=C(\C#N)C(=O)NC2CC2)cc1	TIM10 inh 58.3, tim10-1 inh 51.3, tim23-1 inh 84.6 (no result: NALP1 yeast inh, PfHsp90 set2) | tim10-1 conf 77.9 | TIM10 conf 64.9 | tim23-1 conf 50.6
O=C(Nc1scc(-c2ccc(Br)cc2)c1C(=O)O)c1ccccc1F	TIM10 inh 74.2, SKKanGAS inh 78.3, tim10-1 inh 74.4, tim23-1 inh 87.6 (no result: NALP1 yeast inh) | tim10-1 conf 82.2 | TIM10 conf 91.0 | tim23-1 conf 89.0
Cc1oc(-c2nc3ccccc3n2C)cc1C(=O)c1ccccc1	TIM10 inh 53, tim10-1 inh 48, tim23-1 inh 56 | tim10-1 conf 33 | TIM10 conf inactive | tim23-1 conf 73
O=C(Nc1cccc2ccccc12)c1ccc([N+](=O)[O-])o1	TIM10 inh 68.3, SKKanGAS inh 52.5, tim10-1 inh 79.6, tim23-1 inh 78.1 | tim10-1 conf 75.4 | TIM10 conf 73.7 | tim23-1 conf 75.1
CC1Cc2ccccc2N1C(=O)CN1CCC(n2nnc3cc(C(F)(F)F)ccc32)CC1 (stereo unspecified)	tim10-1 inh 41.3, tim23-1 inh 50.1 | tim10-1 conf 37.5 | tim23-1 conf 42.1
Cc1ccc(-c2csc(NC(=O)c3ccc(F)cc3)c2C(=O)O)cc1	TIM10 inh 82.3, tim10-1 inh 81.2, tim23-1 inh 77.2 | tim10-1 conf 81.7 | TIM10 conf 94.2 | tim23-1 conf 88.4
